Assay outcomes: PubChem, National Center for Advancing Translational Sciences (NCATS)
ELG1 genotox – qHTS screen for small molecules that induce genotoxicity in human embryonic kidney (HEK293T) cells expressing luciferase-tagged ELG1 | HEK293T ELG1-luciferase reporter, luminescence, 16 h | Potency, µM (highest dose often 46 µM), for the others: at the top dose activity change, positive = activation, most hits filed as activators | hit rate 1.3% among 330,000 | AID 504466, 2011; also: % of control where 0% means no effect; nearly all actives have a fitted effect of over 60% in size
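DMSO vehicle served as control against compound-treated ELG1-luciferase HEK293T cells; exposure lasted 16 hr at 37 °C and 5% CO2, followed by ONE-Glo luminescence detection after 30 min.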
ELG1 DNA repair – qHTS screen for small molecules that inhibit ELG1-dependent DNA repair in human embryonic kidney (HEK293T) cells expressing luciferase-tagged ELG1. hit rate 2.3% among 330,000. Potency, µM (series often up to 46.1 µM), without a hit: top-dose activity change, negative = inhibition, usual class: inhibitors. HEK293T ELG1-luciferase reporter, luminescence, 16 h; DNA damage induced by 5-fluorouridine. AID 504467, 2011; also: % is scaled to controls: 0 for no effect and ±100 for the full control effect; nearly all actives have a fitted effect of over 55% in size
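HEK293T cells expressing luciferase-tagged ELG1 (2,000/well) received 5-Fluorouridine plus compound or DMSO for 16 hr at 37 °C. Luciferase was read by ONE-Glo luminescence after 30 min at room temperature.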
FLuc modulator – qHTS profiling assay for firefly luciferase inhibitor/activator using purifed enzyme and Km concentrations of substrates (counterscreen for miR-21 project). hit rate 6.9% among 360,000. AID 588342, 2011. Potency, µM (doses to about 57.5 µM), without a hit: top-dose activity change, negative = inhibition, hits mostly inhibitors. Luciferin 4-monooxygenase (Photinus pyralis), P08659. purified FLuc, Km substrates, luminescence inhibition;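 also: plate controls were vehicle for no effect and reference inhibitor for full effect; nearly all actives have a fitted effect of over 55% in size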
Target sequence (P08659 whole entry, looked up): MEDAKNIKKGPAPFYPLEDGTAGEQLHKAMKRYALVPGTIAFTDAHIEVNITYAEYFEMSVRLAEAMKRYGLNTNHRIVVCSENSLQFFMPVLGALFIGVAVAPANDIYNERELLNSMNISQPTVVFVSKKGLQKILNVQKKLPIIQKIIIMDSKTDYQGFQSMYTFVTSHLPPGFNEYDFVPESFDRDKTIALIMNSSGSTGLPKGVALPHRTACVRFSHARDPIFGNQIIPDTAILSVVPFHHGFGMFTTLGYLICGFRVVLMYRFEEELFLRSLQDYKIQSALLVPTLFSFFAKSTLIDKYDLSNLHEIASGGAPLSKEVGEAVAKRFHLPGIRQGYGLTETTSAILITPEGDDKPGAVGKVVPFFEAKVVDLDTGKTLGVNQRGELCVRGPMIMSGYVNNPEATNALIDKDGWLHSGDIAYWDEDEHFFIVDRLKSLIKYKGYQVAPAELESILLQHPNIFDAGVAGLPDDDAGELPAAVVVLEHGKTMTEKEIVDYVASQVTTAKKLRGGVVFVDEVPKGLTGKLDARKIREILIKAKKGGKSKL
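Purified P. pyralis luciferase, 10 nM final, with Km-level 10 uM D-luciferin and 10 uM ATP in 50 mM Tris acetate pH 7.5, 10 mM Mg acetate, 0.01% Tween-20, 0.05% BSA; 6-point qHTS titration about 60 µM downward; luminescence read.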
Rab9 promoter act – qHTS Assay for Rab9 Promoter Activators; Huh7 Rab9 promoter-luciferase reporter, luminescence, 24 h; Potency, µM (titrated, usually from 9.22 µM), inactives show at the top dose activation, negative = inhibition, usual class: activators; hit rate 2.8% among 320,000; AID 485297, 2010; also: % of control where 0% means no effect; nearly all actives have a fitted effect of over 60% in size
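Quantitative HTS format; Huh7 Rab9-luciferase reporter cells (1500/well) receive compound 2 h post-plating, incubate 24 h at 37 °C, then get luciferase reagent for 10 min before luminescence reading.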
NPC1 promoter act – qHTS Assay for NPC1 Promoter Activators. hit rate 2.4% among 320,000. Potency, µM (titrated, usually from 9.22 µM), for inactives: at the top dose activation, actives largely listed as activators. Huh7 NPC1 promoter luciferase reporter, 24 h; also: % of control where 0% means no effect; nearly all actives have a fitted effect of over 60% in size
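Huh7 cells stably carrying NPC1 promoter–luciferase, plated in Opti-MEM with 10% FBS for 2 h, were exposed to compound in DMSO for 24 h at 37 °C; luciferase reagent was added for 10 min and luminescence read.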
SMN2 splice enh – qHTS Assay for Enhancers of SMN2 Splice Variant Expression; AID 1458, 2008; HEK293 SMN2-luciferase splicing reporter, luminescence, 30-36 h; hit rate 2.8% among 210,000; Potency, µM (series often up to 46.1 µM), without a hit: top-dose activity change, positive = activation, actives largely listed as activators; also: % of control where 0% means no effect; nearly all actives have a fitted effect of over 55% in size
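HEK293 cells carry an SMN2 minigene-luciferase reporter in which exon 7 inclusion puts luciferase in frame. Cells were seeded at 2000 cells/well, attached for 10-12 hours, then exposed to compounds for 30-36 hours at 37C before ONE-Glo luminescence.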
The depositor's hits bear a star; ? = inconclusive; . = not tested or not shown. Hits are enriched below; roughly 9.2% of the tested compounds scored in any of these assays. Calls follow the shape of the dose curve; as a rule, active = well fitted curve in the direction sought with a large enough effect; inconclusive = small, poorly fitted or top-dose-only effect, or another doubt; inactive = no such curve, though single readings can be large; an effect the other way counts as inactive or inconclusive. Potency is read from the fitted curve at half-maximal effect.

SMILES	ELG1 genotox	ELG1 DNA repair	FLuc modulator	Rab9 promoter act	NPC1 promoter act	SMN2 splice enh
Nc1c(N2CCN(c3ccccc3)CC2)c2ccccc2oc1=O	-32%	18µM*	-2%	8%	1%	-30%
O=C1c2oc3ccccc3c(=O)c2C(c2ccc(Br)cc2)N1c1ccccn1 (stereo unspecified)	.	.	1%	.	.	.
O=C(CN1C(=O)NC2(CCCC2)C1=O)NNC(=O)c1ccc(Cl)cc1	0%	5%	-3%	-3%	0%	.
CSc1ccc(/C=C/C(=O)c2ccc(NC(C)=O)cc2)cc1	0%	23%	3µM*	18%	13%	5%
CCc1cc2c(cc3c(=O)n(CC(=O)NC4CCC(C)CC4)ncn32)s1 (stereo unspecified)	.	.	3%	.	.	6%
CC(=O)Nc1nc2ccc(Br)cc2s1	?	?	17µM*	2.8µM*	3.2µM*	8%
